Among the data in article PMC5700166 are binding signal values, retold here.

Common to all, as to assay: protein-binding microarray (PBM); PBM: ~300 nM protein, 6 mM HEPES pH 7.8, 80 mM KCl, 0.5 mM EDTA, 0.5 mM EGTA, 6% glycerol, 35 ng/ul poly-dIdC, 1% milk, 1 h, room temperature; Ap Aiptasia and Nv Nematostella (sea anemones) / Co Capsaspora / Aq Amphimedon (sponge) / Dm Drosophila / Hu human; RHD is the Rel homology domain; high values mean tight binding
What all share (details): dsDNA, one strand shown

In experiment [1] the target is T1, GST-Ap-NF-kB RHD (Exaiptasia pallida (Aiptasia), UniProt A0A913YAJ5 2-422).
T1 sequence: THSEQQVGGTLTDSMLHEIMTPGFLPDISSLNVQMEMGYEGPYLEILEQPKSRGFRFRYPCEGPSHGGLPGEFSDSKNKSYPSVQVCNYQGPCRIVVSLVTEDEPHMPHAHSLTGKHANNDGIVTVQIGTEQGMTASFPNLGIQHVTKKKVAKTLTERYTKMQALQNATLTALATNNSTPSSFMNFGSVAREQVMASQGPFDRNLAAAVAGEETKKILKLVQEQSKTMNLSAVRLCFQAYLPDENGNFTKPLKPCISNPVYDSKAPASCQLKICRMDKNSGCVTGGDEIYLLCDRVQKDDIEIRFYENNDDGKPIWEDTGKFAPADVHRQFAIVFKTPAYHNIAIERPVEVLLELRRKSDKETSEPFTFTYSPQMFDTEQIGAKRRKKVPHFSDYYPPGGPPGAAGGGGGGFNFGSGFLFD

Experiment [2] deals with T2, GST-Nv-NF-kB (Cys allele) (Nematostella vectensis, UniProt E5G601 2-411).
T2 sequence: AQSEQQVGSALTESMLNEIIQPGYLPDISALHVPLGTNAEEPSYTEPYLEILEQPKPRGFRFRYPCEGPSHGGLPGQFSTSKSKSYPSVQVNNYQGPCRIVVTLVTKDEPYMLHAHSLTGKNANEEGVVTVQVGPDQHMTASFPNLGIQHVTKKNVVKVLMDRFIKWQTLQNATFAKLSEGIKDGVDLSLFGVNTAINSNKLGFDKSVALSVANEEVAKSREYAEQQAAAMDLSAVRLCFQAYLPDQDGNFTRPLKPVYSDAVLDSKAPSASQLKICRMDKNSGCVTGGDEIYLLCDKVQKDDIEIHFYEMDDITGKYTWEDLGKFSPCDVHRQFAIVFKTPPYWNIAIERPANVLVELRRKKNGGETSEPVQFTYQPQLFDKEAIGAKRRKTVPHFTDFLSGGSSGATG

Experiment [3] deals with T3, GST-Nv-NF-kB (Ser allele) (Nematostella vectensis, UniProt A7UNT2 2-411).
T3 sequence: T2 sequence with Q21R, C66S, S207N, E215Q, V217A, E225K, A268E, D399E

Experiment [4] has as its target T4, GST-Dm-Relish (Drosophila melanogaster, UniProt Q94527 99-473).
T4 sequence: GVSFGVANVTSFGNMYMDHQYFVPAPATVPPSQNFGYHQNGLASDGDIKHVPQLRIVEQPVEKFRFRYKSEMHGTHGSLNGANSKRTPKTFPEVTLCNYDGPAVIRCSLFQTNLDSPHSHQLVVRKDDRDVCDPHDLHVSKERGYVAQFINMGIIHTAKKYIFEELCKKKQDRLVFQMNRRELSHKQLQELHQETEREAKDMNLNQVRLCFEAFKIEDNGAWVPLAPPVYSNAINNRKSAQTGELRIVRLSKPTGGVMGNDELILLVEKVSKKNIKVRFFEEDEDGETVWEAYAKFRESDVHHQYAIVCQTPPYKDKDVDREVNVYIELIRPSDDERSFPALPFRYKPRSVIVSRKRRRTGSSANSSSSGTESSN

Experiment [5] concerns the target T5, GST-Aq-NF-kB (Amphimedon queenslandica, UniProt A9Y5G7 2-389).
T5 sequence: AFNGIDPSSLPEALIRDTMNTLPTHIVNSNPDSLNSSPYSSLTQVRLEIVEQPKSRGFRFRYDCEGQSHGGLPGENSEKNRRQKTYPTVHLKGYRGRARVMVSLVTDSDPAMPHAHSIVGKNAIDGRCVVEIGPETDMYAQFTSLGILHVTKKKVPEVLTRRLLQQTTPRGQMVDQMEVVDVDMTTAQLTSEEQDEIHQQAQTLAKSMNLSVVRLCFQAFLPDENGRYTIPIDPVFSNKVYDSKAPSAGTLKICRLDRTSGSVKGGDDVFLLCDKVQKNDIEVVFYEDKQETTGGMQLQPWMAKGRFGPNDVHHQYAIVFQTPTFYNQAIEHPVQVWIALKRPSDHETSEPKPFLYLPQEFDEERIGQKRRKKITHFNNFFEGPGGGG

Experiment [6] concerns the target GST-Hu-p50 (Homo sapiens, UniProt P19838 7-356).
In experiment [7] the target is T6, GST-Co-NF-kB (Capsaspora owczarzaki, UniProt F1ARL5 200-546).
T6 sequence: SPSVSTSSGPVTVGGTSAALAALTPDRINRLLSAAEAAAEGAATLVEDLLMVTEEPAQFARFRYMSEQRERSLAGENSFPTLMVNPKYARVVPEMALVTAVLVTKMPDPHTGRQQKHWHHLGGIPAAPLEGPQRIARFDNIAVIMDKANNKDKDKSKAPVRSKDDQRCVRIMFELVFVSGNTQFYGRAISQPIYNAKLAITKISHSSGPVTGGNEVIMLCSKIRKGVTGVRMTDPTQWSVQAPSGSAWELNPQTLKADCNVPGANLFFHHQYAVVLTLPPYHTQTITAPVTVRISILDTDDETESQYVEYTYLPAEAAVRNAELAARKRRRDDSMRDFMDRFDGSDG

Changes are numbered by the printed parent chain.

Sequence of GST-Hu-p50 (P19838 7-356): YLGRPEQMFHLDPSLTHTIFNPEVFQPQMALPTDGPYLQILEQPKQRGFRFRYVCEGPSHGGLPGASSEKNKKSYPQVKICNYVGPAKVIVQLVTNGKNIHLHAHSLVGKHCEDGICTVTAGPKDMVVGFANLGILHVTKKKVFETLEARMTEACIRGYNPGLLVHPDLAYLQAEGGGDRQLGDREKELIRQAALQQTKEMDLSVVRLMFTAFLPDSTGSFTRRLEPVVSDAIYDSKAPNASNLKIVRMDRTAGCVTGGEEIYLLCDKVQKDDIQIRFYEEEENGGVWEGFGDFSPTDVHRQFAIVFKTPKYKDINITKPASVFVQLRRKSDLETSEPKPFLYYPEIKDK

Consider “CCGATTAACATCAGGAGAGTACCTGATGTTAATCGGGTCTTGATTCGCTTGACGCTGCTG”, for which the binding signal in experiment [1] was 1.28 z-score; in experiment [2], 2.32 z-score; in experiment [3], 3.99 z-score; in experiment [4], 2.54 z-score; in experiment [5], 3.47 z-score; in experiment [6] it was 2.62 z-score.
As for “CCGATTAACATCAAGGAACCCCCTGATGTTAATCGGGTCTTGATTCGCTTGACGCTGCTG”, the binding signal in experiment [1] is 8.43 z-score; in experiment [2], 5.99 z-score; in experiment [7], 2.03 z-score; in experiment [4] it was 10.4 z-score; in experiment [5], 6.6 z-score; in experiment [6], 6.57 z-score.
Regarding “CCGATTAACATCAAAAGCCCCCTTGATGTTAATCGGGTCTTGATTCGCTTGACGCTGCTG”, the binding signal in experiment [1] is 6.3 z-score; in experiment [2], 6.73 z-score; in experiment [7] it was 1.89 z-score; in experiment [4], 7.9 z-score; in experiment [5] it was 6.88 z-score; in experiment [6] it was 6.5 z-score.
Consider “CCGATTAACATCAGAAAAGTACCTGATGTTAATCGGGTCTTGATTCGCTTGACGCTGCTG”, for which the binding signal in experiment [1] worked out at 3.82 z-score; in experiment [2], 6.4 z-score; in experiment [3], 9.87 z-score; in experiment [4], 8.45 z-score; in experiment [5] it was 4.69 z-score; in experiment [6], 6.05 z-score.
Regarding “CCGATTAACATCAGGGATTTACATGATGTTAATCGGGTCTTGATTCGCTTGACGCTGCTG”, the binding signal was 2.19 z-score in experiment [1]; 2.3 z-score in experiment [2]; 1.4 z-score in experiment [3]; 9.71 z-score in experiment [4]; 3.34 z-score in experiment [5]; 1.92 z-score in experiment [6].
On to “CCGATTAACATCAGGGTTTCACCTGATGTTAATCGGGTCTTGATTCGCTTGACGCTGCTG”, for which the binding signal in experiment [1] came out at 1.51 z-score; in experiment [2], 1.95 z-score; in experiment [3], 1.23 z-score; in experiment [4] it was 5.71 z-score; in experiment [5], 3.71 z-score; in experiment [6] it was 2.5 z-score.
As to “CCGATTAACATCAGGGAGTCACCTGATGTTAATCGGGTCTTGATTCGCTTGACGCTGCTG”, the binding signal amounted to 3.25 z-score in experiment [1]; 1.16 z-score in experiment [2]; 1.39 z-score in experiment [3]; 8.86 z-score in experiment [4]; 3.63 z-score in experiment [5]; 1.96 z-score in experiment [6].
“CCGATTAACATCAAGGAAGTCCCTGATGTTAATCGGGTCTTGATTCGCTTGACGCTGCTG”: the binding signal turned out to be 5.76 z-score in experiment [1]; 5.94 z-score in experiment [2]; 5.82 z-score in experiment [3]; 7.11 z-score in experiment [4]; 5.83 z-score in experiment [5]; 4.82 z-score in experiment [6].
Take “CCGATTAACATCAGGGTACTACCTGATGTTAATCGGGTCTTGATTCGCTTGACGCTGCTG”: the binding signal in experiment [1] was 2.34 z-score; in experiment [2], 1.63 z-score; in experiment [3], 2.2 z-score; in experiment [4], 1.62 z-score; in experiment [5], 4.13 z-score; in experiment [6], 1.43 z-score.
As for “CCGATTAACATCAAGGGAACCCCTGATGTTAATCGGGTCTTGATTCGCTTGACGCTGCTG”, the binding signal in experiment [1] worked out at 5.4 z-score; in experiment [2] it was 3.13 z-score; in experiment [3] it was 1.95 z-score; in experiment [4] it was 9.38 z-score; in experiment [5] it was 5.18 z-score; in experiment [6], 3.12 z-score.
Take “CCGATTAACATCAGAAAGTCCCATGATGTTAATCGGGTCTTGATTCGCTTGACGCTGCTG”: the binding signal was 5.73 z-score in experiment [1]; 7.09 z-score in experiment [2]; 6.43 z-score in experiment [3]; 6.06 z-score in experiment [4]; 5.57 z-score in experiment [5]; 4.63 z-score in experiment [6].
In the case of “CCGATTAACATCAGGAAAGTCCCTGATGTTAATCGGGTCTTGATTCGCTTGACGCTGCTG”, the binding signal in experiment [1] is 7.69 z-score; in experiment [2], 10.6 z-score; in experiment [3], 8.2 z-score; in experiment [4], 8.43 z-score; in experiment [5], 9.81 z-score; in experiment [6], 7.09 z-score.
On to “CCGATTAACATCAGGGAAACTTATGATGTTAATCGGGTCTTGATTCGCTTGACGCTGCTG”, for which the binding signal was found to be 3.98 z-score in experiment [1]; 6.28 z-score in experiment [2]; 5.54 z-score in experiment [7]; 2.25 z-score in experiment [4]; 6.43 z-score in experiment [5]; 4.53 z-score in experiment [6].
